According to PubChem BioAssay (NCI):
Compounds without any hit were thinned out: in the full panel of roughly 83,000, 20% have a hit.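 Single-concentration screen, 48 h exposure, 96-well plates. Endpoint: percent growth. Below 10 = active.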 Activity calls are given as the source filed them.

Legend:
Experiment in all cases: NCI-60 one-dose screen, 48 h (100 = growth as untreated, 0 = no growth, -100 = all killed)
Details in all cases: 10 µM unless noted
SR leukemia = system: SR leukemia
RPMI-8226 leukemia = system: RPMI-8226 leukemia
OVCAR-8 ovarian = system: OVCAR-8 ovarian
OVCAR-5 ovarian = system: OVCAR-5 ovarian
OVCAR-4 ovarian = system: OVCAR-4 ovarian
OVCAR-3 ovarian = system: OVCAR-3 ovarian
HS 578T breast = system: HS 578T breast
NCI/ADR-RES ovarian = system: NCI/ADR-RES ovarian
IGROV1 ovarian = system: IGROV1 ovarian
SK-OV-3 ovarian = system: SK-OV-3 ovarian

Measured: growth

C=C(CN1CCN(c2cccc(C(F)(F)F)n2)CC1)c1ccc(C(=O)Nc2ccccc2N)cc1
active: SR leukemia -20.9% | RPMI-8226 leukemia 4.35% | OVCAR-3 ovarian -38.2% | NCI/ADR-RES ovarian 1.99%
inactive: OVCAR-8 ovarian 18.8% | OVCAR-5 ovarian 34.8% | OVCAR-4 ovarian 32.9% | HS 578T breast 41.1%

C/C(Cc1ccc(Cl)cc1)=C(\c1ccc(OCCN2CCCCCC2)cc1)c1ccc(OC(=O)Cc2ccccc2)cc1
inactive: RPMI-8226 leukemia 33% | OVCAR-8 ovarian 72.1% | OVCAR-5 ovarian 73.8% | OVCAR-4 ovarian 85% | IGROV1 ovarian 44.9% | OVCAR-3 ovarian 69.6% | HS 578T breast 62.3% | NCI/ADR-RES ovarian 72.4%
active: SR leukemia 1.29%

CC(C)(C)n1cc(-c2ccnc(NCCCNS(=O)(=O)c3cccc4ccccc34)c2)c(-c2cccc(O)c2)n1
inactive: OVCAR-8 ovarian 30.6% | OVCAR-5 ovarian 48.4% | OVCAR-4 ovarian 36.5% | IGROV1 ovarian 41.7% | OVCAR-3 ovarian 43.6% | HS 578T breast 36.6% | NCI/ADR-RES ovarian 36.5%
active: SR leukemia -1.59% | RPMI-8226 leukemia -34.8%

CCN(CC)c1ccc(CNc2cc(C)nc3ccc(OC)cc23)cc1
inactive: OVCAR-8 ovarian 81.4% | OVCAR-5 ovarian 96.3% | OVCAR-4 ovarian 71.9% | OVCAR-3 ovarian 51.6% | NCI/ADR-RES ovarian 33.9%
active: SR leukemia -22.2% | RPMI-8226 leukemia -33.7%

Cc1ccc2c(c1)n([O-])c1cc(Cl)ccc1[n+]2=O
inactive: RPMI-8226 leukemia 104% | OVCAR-8 ovarian 108% | OVCAR-5 ovarian 102% | SK-OV-3 ovarian 122% | IGROV1 ovarian 101% | OVCAR-3 ovarian 92.6% | HS 578T breast 135%
active: SR leukemia 5.98%

COc1ccccc1/C=C(/C(=O)c1ccccc1)c1ccccc1
inactive: SR leukemia 94.7% | RPMI-8226 leukemia 96.9% | OVCAR-8 ovarian 87.7% | OVCAR-5 ovarian 128% | OVCAR-4 ovarian 94.2% | IGROV1 ovarian 96.7% | OVCAR-3 ovarian 102% | NCI/ADR-RES ovarian 92.1%

COc1cc(-c2c3sc(=O)[nH]c3nc3c2c(=O)[nH]n3C(C)C)cc2c1OCO2
inactive: SR leukemia 81.5% | RPMI-8226 leukemia 124% | OVCAR-8 ovarian 108% | OVCAR-5 ovarian 96.6% | SK-OV-3 ovarian 114% | IGROV1 ovarian 101% | OVCAR-3 ovarian 114% | HS 578T breast 105% | NCI/ADR-RES ovarian 102%

CC(=O)C1=C(O)C=C2Oc3c(C(=O)/C=C/c4cc(C(F)(F)F)cc(C(F)(F)F)c4)c(O)c(C)c(O)c3[C@]2(C)C1=O
active: SR leukemia -29.3% | RPMI-8226 leukemia -18.8% | OVCAR-8 ovarian -29.1% | OVCAR-5 ovarian -6.52% | SK-OV-3 ovarian -32.9% | IGROV1 ovarian -6.87% | OVCAR-3 ovarian -50.5% | HS 578T breast -12.2% | NCI/ADR-RES ovarian -48.2%

CC/C=C\C[C@H](O)C/C=C1/C(=O)C=C[C@@H]1C/C=C\CCCC(=O)NC(C)C
inactive: OVCAR-5 ovarian 41.6% | SK-OV-3 ovarian 21.4% | IGROV1 ovarian 14.8% | HS 578T breast 46.6% | NCI/ADR-RES ovarian 15.9%
active: SR leukemia -24.9% | RPMI-8226 leukemia -5.29% | OVCAR-8 ovarian -12.5% | OVCAR-3 ovarian -6.93%

Cc1cc(Nc2nc(N3CCOCC3)nc3ccccc23)n[nH]1
inactive: SR leukemia 10.8% | RPMI-8226 leukemia 82.5% | OVCAR-8 ovarian 104% | OVCAR-5 ovarian 88.7% | SK-OV-3 ovarian 20.5% | IGROV1 ovarian 30.9% | OVCAR-3 ovarian 58.6% | HS 578T breast 16.3% | NCI/ADR-RES ovarian 86.3%

CC#Cc1nc2ccccc2c(=O)[nH]1
active: RPMI-8226 leukemia 2.5% | OVCAR-3 ovarian 4.22%
inactive: SR leukemia 39.4% | OVCAR-8 ovarian 42% | OVCAR-5 ovarian 76.4% | SK-OV-3 ovarian 112% | IGROV1 ovarian 14% | NCI/ADR-RES ovarian 55%

Brc1cccc(-c2cc(-c3ccc4c(c3)OCCO4)[nH]n2)c1
active: OVCAR-3 ovarian -7.07% [25 µM] | NCI/ADR-RES ovarian 4.14% [25 µM]
inactive: SR leukemia 31.4% [25 µM] | RPMI-8226 leukemia 20.8% [25 µM] | OVCAR-8 ovarian 29.7% [25 µM] | OVCAR-5 ovarian 39.8% [25 µM] | SK-OV-3 ovarian 39.5% [25 µM] | IGROV1 ovarian 30.2% [25 µM]

COCCOc1ccc(-c2nc3ccc(-c4nc5ccc(N6CCN(C)CC6)cc5[nH]4)cc3[nH]2)cc1
active: OVCAR-8 ovarian -39% | SK-OV-3 ovarian 7.92% | OVCAR-3 ovarian 2.47% | HS 578T breast -3.7%
inactive: RPMI-8226 leukemia 28.4% | OVCAR-5 ovarian 45.3% | OVCAR-4 ovarian 14.1% | IGROV1 ovarian 28.3% | NCI/ADR-RES ovarian 100%

CCOC(=O)N1CCN(c2nc(Nc3cc(C)[nH]n3)c3ccccc3n2)CC1
inactive: RPMI-8226 leukemia 37.3% | OVCAR-8 ovarian 74% | OVCAR-5 ovarian 55.9% | OVCAR-4 ovarian 49.5% | SK-OV-3 ovarian 47.8% | IGROV1 ovarian 35.6% | OVCAR-3 ovarian 55.3% | HS 578T breast 29.6% | NCI/ADR-RES ovarian 55.4%

O=C1c2c[n+](Cc3ccccc3)ccc2-c2nc3ccccc3c3ccnc1c23
inactive: NCI/ADR-RES ovarian 75.9%
active: SR leukemia -8.84% | RPMI-8226 leukemia -25.2% | OVCAR-5 ovarian -11% | OVCAR-4 ovarian -38.7% | SK-OV-3 ovarian -13% | IGROV1 ovarian -46.1% | OVCAR-3 ovarian -66.8% | HS 578T breast -18.8%
